The panel holds about 79,000 compounds, 15% with a hit somewhere; the sample as a whole holds those more often. Activity calls are given as the source filed them. Rule as the data show it: active = growth inhibition above about 70%; inactive = the rest.
What was measured:
[1] = NCI Yeast Anticancer Drug Screen. Data for the rad50 strain (AID 155);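 also: 0% = growth of vehicle-only cultures of the same strain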; conditions: S. cerevisiae rad50 strain growth inhibition; at 50.0 µM; active compounds read high
Method in brief: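 Cells are treated with compound, grown, and their growth is then scored against vehicle-only cultures of the same repair-deficient yeast strain.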

[2] = NCI Yeast Anticancer Drug Screen. Data for the mec2-1 strain (AID 157); conditions: S. cerevisiae mec2-1 strain, at 50.0 µM, active compounds read high
Method in brief: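 Strain: mec2-1 (DNA repair/cell cycle alteration). Compound exposure, then growth measured; inhibition expressed relative to vehicle.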

[3] = NCI Yeast Anticancer Drug Screen. Data for the sgs1 mgt1 strain (AID 161);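 also: 0% = growth of cultures given vehicle only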; conditions: S. cerevisiae sgs1 mgt1 strain, at 50.0 µM, active compounds read high
Method in brief: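 Test agents were incubated with a DNA-repair-mutant yeast strain. Growth was then read and compared against vehicle-treated controls.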

[4] = NCI Yeast Anticancer Drug Screen. Data for the cln2 rad14 strain (AID 165);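 also: 0% = growth equal to vehicle treated cultures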; conditions: S. cerevisiae cln2 rad14 strain, at 50.0 µM, active compounds read high
Method in brief: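 Compounds are applied to the cln2 rad14 yeast strain, and growth is then compared with that of vehicle-treated cultures to give inhibition.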

[5] = NCI Yeast Anticancer Drug Screen. Data for the bub3 strain (AID 167); conditions: S. cerevisiae bub3 mutant strain, at 50.0 µM, active compounds read high
Method in brief: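 Part of a panel of yeast mutants defective in DNA damage repair or cell cycle regulation. Each strain is grown with compound, and inhibition is calculated relative to solvent-treated cultures.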

[6] = NCI Yeast Anticancer Drug Screen. Data for the mlh1 rad18 strain (AID 175); conditions: S. cerevisiae mlh1 rad18 strain growth inhibition; at 50.0 µM; active compounds read high
Method in brief: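 Read-out is yeast growth inhibition, calculated against vehicle-only controls. The compound was applied to a strain engineered with DNA damage repair alterations.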

Measured: growth inhibition

CCC(=O)C(C)C(=O)CCC(=O)Nc1cc(Cl)ccc1Cl (stereo not given)
inactive: [1] 21.4% | [2] 18.5% | [3] 18.6% | [4] 20.2% | [5] 18.1% | [6] 19.6%

CCCC(SCCO)C(CC)CSCCO (stereo not given)
inactive: [1] -16.8% | [2] -9.55% | [3] 2.65% | [4] -14.5% | [5] 13.1% | [6] 5.7%

COCCCNC(=O)C1C(=O)C(=O)N(CCCOC)C1=O (stereo not given)
inactive: [1] -2.35% | [2] -3.45% | [3] -15.8% | [4] 13.2% | [5] -5% | [6] -10.6%

O=C1C(CCCS)C(c2ccccc2)=NN1c1ccccc1 (stereo not given)
inactive: [1] 54.9% | [2] 3.9% | [3] 18.4% | [4] -12.8% | [5] 0.45% | [6] 39%

Cc1ccc(S(=O)(=O)n2oc(N)c(Cc3ccccc3)c2=O)cc1
inactive: [1] -25.4% | [2] -0.15% | [3] 7.8% | [4] -23.5% | [5] 19.2% | [6] -2.55%

N#CC(c1ccc(N)cc1)c1ccc(F)cc1 (stereo not given)
inactive: [1] 15.6% | [2] -16.8% | [3] 22.2% | [4] 27.2% | [5] -0.6% | [6] 26.2%

CC1=Nc2c([nH]c(=S)[nH]c2=O)NC(c2c(Cl)cccc2Cl)C1 (stereo not given)
inactive: [1] 3.9% | [2] 11.6% | [3] 14.2% | [4] -4.5% | [5] -4.5% | [6] 34.6%

O=S(=O)(O)c1ccccc1P(c1ccccc1)c1ccccc1
inactive: [1] 17.1% | [2] 17.7% | [3] 8.15% | [4] 36.1% | [5] 17.6% | [6] 14.6%

C=C(C)C(=O)Nc1ccc(-n2[nH]c(C)c(N=Nc3ccc(N(C)C)cc3)c2=O)cc1
inactive: [1] 6.95% | [2] -5.5% | [3] -14.6% | [4] -36% | [5] -2.55% | [6] 1.85%

Cc1ccccc1NC(=O)CS
inactive: [1] 17.6% | [2] 31.9% | [3] 31.2% | [4] -21% | [5] 29.2% | [6] 33.2%

CCCCCCC(=O)/C=C/c1ccc(Cl)cc1
inactive: [1] 11.9% | [2] -22.1% | [3] -3.1% | [4] -6.5% | [5] 16.2% | [6] -15.6%

O=C(Cc1ccccc1)NC(CSSCC(NC(=O)Cc1ccccc1)C(=O)O)C(=O)O (stereo not given)
inactive: [1] 26.3% | [2] 10.8% | [3] 36.6% | [4] -37.1% | [5] 3.2% | [6] 11.1%

c1ccc(-c2c3ccccc3cc3c2ccc2ccccc23)cc1
inactive: [1] -13.4% | [2] -12.2% | [3] -3.95% | [4] 9.25% | [5] 19.5% | [6] 0.55%

Nc1c(S(=O)(=O)O)cc(Nc2cccc(S(=O)(=O)/C=C/S(=O)(=O)O)c2)c2c1C(=O)c1ccccc1C2=O
inactive: [1] 8.4% | [2] -28.9% | [3] -1.2% | [4] -2.45% | [5] 0.85% | [6] -14.2%

O=C(O)CC(O)c1ccccc1 (stereo not given)
inactive: [1] 30.8% | [2] 13.6% | [3] 16.6% | [4] 17.1% | [5] -0.95% | [6] 18.6%

C/C=C(\C)c1cc(O)c(C)c2c1Oc1cc(O)c(Cl)c(C)c1C(=O)O2
active: [1] 92.5% | [2] 94.8% | [3] 93.9% | [4] 92.3% | [5] 93.5% | [6] 92.5%

C=CCOc1ccc(Cl)cc1Br
inactive: [1] -1.8% | [2] -4.6% | [3] -2.65% | [4] -46.6% | [5] -3.35% | [6] -7.8%

OCCN(CCO)c1ncnc2c1ncn2-c1ccc(CCCl)cc1
inactive: [1] 5.3% | [2] -3.1% | [3] -2.85% | [4] 6.05% | [5] 19% | [6] 0.1%

Nc1ccc(Cl)cc1Br
inactive: [1] 6.35% | [2] 22.4% | [3] -6.5% | [4] 5.5% | [5] -7.05% | [6] 8.6%

Clc1cc(/C=C/c2ccccc2)c2ccccc2n1
inactive: [1] 25.9% | [2] -0.05% | [3] 12.6% | [4] -7.5% | [5] -4.65% | [6] 22.3%

Source: PubChem BioAssay (NCI)
